Among all 220,000 compounds or so, about 830 (0.38%) were called active.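 The calls were made as follows: active = compound inhibiting the enzyme by more than half at any dose during confirmatory dose-response retesting; inconclusive = strong single-dose inhibitors picked by rank but not retested; inactive = the rest.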 Only a sample is shown. Potency and affinity values are given separately.
Biological target: Leucine aminopeptidase (Plasmodium falciparum (isolate 3D7)) (UniProt Q8IL11)
Test: P. falciparum M17LAP inhibitors, primary screen, biochemical, fluorogenic H-Leu-NHMec substrate, 1536-well (AID 1619);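 also: plate controls were full reaction with DMSO carrier for no effect and no enzyme background for full effect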
Settings: recombinant M17LAP, H-Leu-NHMec fluorogenic kinetic assay; at 30 µM; active compounds read high

Sequence of Leucine aminopeptidase (Plasmodium falciparum (isolate 3D7)) (Q8IL11 whole entry, looked up): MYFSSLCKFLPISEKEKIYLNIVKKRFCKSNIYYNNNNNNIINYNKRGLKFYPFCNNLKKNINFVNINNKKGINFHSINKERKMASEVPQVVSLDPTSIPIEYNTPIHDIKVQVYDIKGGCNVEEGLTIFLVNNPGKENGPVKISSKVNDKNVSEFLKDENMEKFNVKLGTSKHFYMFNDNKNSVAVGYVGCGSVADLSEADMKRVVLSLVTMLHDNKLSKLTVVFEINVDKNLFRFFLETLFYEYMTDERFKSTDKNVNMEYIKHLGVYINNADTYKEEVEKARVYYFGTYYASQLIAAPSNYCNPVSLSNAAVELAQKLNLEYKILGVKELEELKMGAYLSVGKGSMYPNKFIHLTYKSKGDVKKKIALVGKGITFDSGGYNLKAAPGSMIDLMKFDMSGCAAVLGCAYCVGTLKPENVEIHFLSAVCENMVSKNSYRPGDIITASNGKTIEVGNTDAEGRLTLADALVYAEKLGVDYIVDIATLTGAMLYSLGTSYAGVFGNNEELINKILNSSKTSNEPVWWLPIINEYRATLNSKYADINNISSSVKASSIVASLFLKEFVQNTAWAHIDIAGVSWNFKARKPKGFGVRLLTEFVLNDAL

inhibition, inactive:
COc1ccc(NC(=O)COC(=O)C2=COCCO2)cc1OC -5.64%
O=C(CN1CCCCC1)NC(=O)NCc1ccccc1 -1.39%
C=CCNC(=O)C(=O)c1cccn1-c1ccsc1C(=O)OC 1.96%
CCOP(=O)(OCC)C(Nc1cccc([N+](=O)[O-])c1)c1ccccc1 (stereo unspecified) -1.19%
CC(C)CSc1nnc2[nH]c(=O)cc(N)n12 -1.75%
CCOC(=O)c1oc2cc(O)ccc2c(=O)c1-c1ccc(OC)cc1 14.6%
COC(=O)N/N=C/c1c[nH]c2ccccc12 14.5%
Fc1c(F)c(F)c(N/N=C/c2c[nH]c3ccccc23)c(F)c1F -1.25%
COc1cccc(NC(=O)Nc2nnc(CC(=O)NCc3ccccc3)s2)c1 8.42%
COc1ccc(NC(=O)CSc2ncc(-c3ccc(F)cc3)n2Cc2ccco2)cc1 -16.2%
CCCOC(=O)c1c(NC(=O)C2CCCO2)sc(C(=O)OC)c1C (stereo unspecified) 8.59%
Cc1cc(-c2ccccc2)nc(SCC(=O)N2CCCC2)n1 1.7%
COc1ccc(-c2ccnc(SCC(=O)Nc3ccccn3)n2)cc1 7.81%
CC1CCCCN1C(=O)CSc1nc(-c2ccccc2)cn1N (stereo unspecified) 14.6%
O=C(CSc1nc(O)cc(=O)n1-c1ccccc1)Nc1ccccn1 14.8%
O=C(N1CCC(O)(c2cccnc2)CC1)C12CC3CC(CC(C3)C1)C2 3.02%
Cc1oc(C(C)(C)C)cc1C(N)=O 5.9%
Cc1c(N(C(=O)CNC(=O)c2ccccc2)C2(C(=O)NC3CCCCC3)CCCCC2)c(=O)n(-c2ccccc2)n1C -1.39%
Clc1ccc(Nc2ccc(-n3ccnc3)nn2)cc1Cl 2.24%
Cc1cc(C(=O)NCc2cccs2)n(-c2ccccc2)n1 -1.13%
COc1ccccc1NC(=S)NC(=O)c1c(-c2ccccc2Cl)noc1C -2.71%
CC(C)NC(=O)/C(C#N)=C/c1ccc(N(C)C)o1 48.4%
CC(C)NC(=O)/C(C#N)=C\c1ccc(N(C)C)o1 38%
Cc1nn(CC(=O)N2CC(=O)Nc3ccccc32)c(C)c1[N+](=O)[O-] 1.29%
CCOC(=O)c1sc(NC(=S)NC(=O)C2CCCC2)cc1C -3.81%
O=C(O)C1CCCN(S(=O)(=O)c2ccc(Br)s2)C1 (stereo unspecified) -0.9%
O=C(O)/C=C/c1cn(Cc2ccccc2)nc1-c1ccccc1 22.2%
Cc1ccc(-c2nn(Cc3ccccc3)cc2/C=C/C(=O)O)cc1 38.8%
O=C(O)/C=C\C(=O)Nc1ccc(Oc2ccccc2)cc1 15%
O=C(O)/C=C/C(=O)Nc1ccc(Oc2ccccc2)cc1 -0.33%
CCS(=O)(=O)N1CCC(C(=O)NCc2ccc(OC)cc2)CC1 5.05%
Cc1nc(SCC(=O)O)c2oc3ccccc3c2n1 1.07%
CCC(C)[C@H](Nc1nc(-c2ccccc2)nc2c1oc1ccccc12)C(=O)O (stereo partly specified) 51.5%
O=C(O)CSc1nc(-c2ccccc2)nc2c1oc1ccccc12 28.6%
CCOC(=O)C1CCN(c2nc(-c3ccccc3)nc3c2oc2ccccc23)CC1 41.7%
NC(=O)C1CCN(c2nc(-c3ccccc3)nc3c2oc2ccccc23)CC1 -0.35%
CCc1nc(N[C@H](C(=O)O)C(C)C)c2oc3ccccc3c2n1 3.02%
COc1ccc(N=C2NC(=O)/C(=C/C=C/c3ccccc3)S2)cc1 3.51%
CCc1ccc(C2CC(c3ccc(Cl)cc3)n3nc(N)nc3N2)cc1 (stereo unspecified) -1.74%
CCC(CC)Nc1ccc(C(CC(N)=O)NC(=O)Cc2ccc(Br)cc2)cc1[N+](=O)[O-] (stereo unspecified) -4.54%
CN(C)c1ccnc2sc(C(=O)NCc3ccccc3)c(N)c12 -4.21%
Cc1ccc(NC(=O)CCC(=O)OCC(=O)c2ccc(Oc3ccc([N+](=O)[O-])cc3)cc2)c(C)c1 13.8%
CC(C)c1nnc(NC(=O)CSc2nnc(NC(=O)c3c(F)cccc3F)s2)s1 2.85%
O=C(CSc1nnc(NC(=O)c2ccco2)s1)Nc1ccc(F)cc1 -1.02%
COc1ccc(NC(=O)CSc2nnc(NC(=O)c3ccco3)s2)cc1 22.5%
Cc1cccc(C)c1NC(=O)CSc1nnc(NC(=O)c2ccccc2C(=O)O)s1 19.1%
C=CCn1cnc2sc(C(=O)Nc3ccccc3OC)c(C)c2c1=O 7.04%
Clc1ccc(-c2cc(COc3ccc4ccccc4c3)no2)cc1 -2.54%
COc1ccc(C(=O)CSc2nc(N)nc(SC)c2C#N)cc1 -5.8%
CN1C(=O)/C(=C/c2ccco2)SC1=Nc1ccc(N2CCOCC2)cc1 -4.86%
CCN1C(=O)/C(=C\c2ccc(-c3ccc([N+](=O)[O-])cc3OC)o2)SC1=Nc1cccc(C(=O)O)c1 28.7%
CCOC(=O)c1sc(-c2ccccn2)nc1C 10.5%
C/C(O)=C(\C#N)c1nc2ccccc2[nH]1 1.5%
CCN(CC)S(=O)(=O)c1ccc(Cl)c(NC(=O)CCCCl)c1 8.77%
NC(=O)C1CCN(C(=O)c2ccc(CS(=O)(=O)c3c(Cl)cccc3Cl)o2)CC1 1.58%
CCCCn1c(N)c(Br)c(=O)[nH]c1=O 10%
COc1ccc(OC)c(/C=N/NC(=O)CC2C(=O)NN=C2C)c1 (stereo unspecified) -164%
COc1cc(OC)c(OC)cc1/C=N/NC(=O)CC1C(=O)NN=C1C (stereo unspecified) 53.3%
CCOc1cccc(/C=N/NC(=O)CC2C(=O)NN=C2C)c1O (stereo unspecified) 3.72%
COc1cc(/C=N/NC(=O)CC2C(=O)NN=C2C)ccc1O (stereo unspecified) 10.4%
CCCn1c(C2CC(=O)N(c3ccc(C)cc3)C2)nc2ccccc21 (stereo unspecified) 4.53%
O=C(Nc1cccc(F)c1)/C(=C\c1cccnc1)NC(=O)c1cccs1 7.11%
CC1=C(C#N)C(=O)NC(=O)/C1=C\c1ccc(-c2cc(C)c(C)cc2[N+](=O)[O-])o1 24.2%
CC1=C(C#N)C(=O)NC(=O)/C1=C/c1ccc(-c2ccc(S(N)(=O)=O)cc2)o1 35.6%
CC(=O)c1c(O)cc(=O)n(-c2ccccc2)c1-c1ccc(C)cc1 0.53%
CC(=O)c1c(O)cc(=O)n(-c2ccccc2)c1-c1ccc(Cl)cc1 -10.1%
Cc1cccc(Nc2nnc(SCC(=O)c3ccc(Br)s3)s2)c1C 23%
CN(C(=O)CSc1nnc(-c2ccc(Cl)cc2)n1CC1CCCO1)C1CCS(=O)(=O)C1 (stereo unspecified) -0.82%
COc1ccc(CNc2ncccn2)cc1OC -2.62%
Cc1nc2nc(COc3ccccc3)nn2c(C)c1Cl -4.07%
Nc1nc2nc(-c3ccc(OCc4ccccc4)cc3)cc(C(F)(F)F)n2n1 -1.91%
CSc1nc2nc(C)cc(-c3ccccc3)n2n1 -6.85%
COc1cc(C)nc2nc(SCc3ccccc3)nn12 -4.54%
COc1ccc(CNc2nc3nc(C)cc(C)n3n2)cc1OC 4.62%
Cc1cc(C)n2nc(SCc3ccccc3)nc2n1 -5.69%
CSc1nc2nc(-c3ccccc3)cc(C(F)(F)F)n2n1 -8.74%
COC(=O)c1c(NC(=O)Cn2cnc([N+](=O)[O-])n2)sc2c1CCC(C)C2 (stereo unspecified) 1.07%
O=C(NC1CCN(Cc2ccccc2)CC1)C1CCN(c2nnc(-n3cccc3)s2)CC1 -1.52%
Nc1cc(C(F)(F)F)ccc1Nc1ccccc1 -4.7%
CCCCOC(=O)Nc1ccccc1C(=O)N1CCCC1 10.4%
CCOC(=O)C(C(=O)NCC1CCCO1)C1CCCCC1 (stereo unspecified) 5.23%
CCOC(=O)C1(O)CSc2nc3sc(C(=O)O)c(C)c3c(=O)n21 (stereo unspecified) -2.76%
COc1ccc(-c2noc(CN(C)Cc3ccc(C)o3)n2)cc1 1.39%
COc1cc([N+](=O)[O-])ccc1NC(=O)CN1CCN(C(=O)c2ccco2)CC1 17.7%
COc1cc2c(C(=O)N3CCN(c4cccc(Cl)c4)CC3)cn(CC(C)C)c(=O)c2cc1OC -4.76%
CC1(C)Cc2c(c(N3CCOCC3)nc3sc4c(N5CCOCC5)nnnc4c23)CS1 -1.05%
CCc1ccc(NC2=NCC(=O)N2c2ccc3c(c2)OCCO3)cc1 -5.16%
CCOC(=O)C1(CC2CC2)CCN(Cc2cn[nH]c2-c2cccc(F)c2)CC1 -3.31%
Cc1ccc(NC(=O)c2ccccc2OCC(=O)c2ccccc2)cc1 3.34%
O=C(Cc1cccs1)N/N=C/C(Cl)=C/c1ccccc1 -2.46%
O=C(Cc1cc(=O)[nH][nH]1)N/N=C/C(Cl)=C/c1ccccc1 52.8%
O=C(Cc1cc(=O)[nH][nH]1)N/N=C/c1c(Cl)cccc1Cl 47.6%
O=C(Cc1ccc(Cl)cc1)N/N=C/c1c(Cl)cccc1Cl -10.8%
CC(/C=N/NC(=O)Cc1cccs1)=C\c1ccccc1 -13.2%
CC(/C=N/NC(=O)Cc1cccn1C)=C\c1ccccc1 32.7%
O=C(CCCN1C(=O)c2cccc3cccc(c23)C1=O)NCCN1CCOCC1 4.16%

— PubChem BioAssay AID1619 (SRMLSC, 2009)
